The structures appear in SMILES notation. Records with an inconclusive call do not appear. Activity calls are given as the source filed them. How the source made its calls: active means hit-call score of the fitted dose curve at least 0.9, where 1 is the maximum; inconclusive means response in the unintended direction; inactive means score below 0.9.

rat CYP2E1, Cyp2e1 (gene 25086), sequence (P05182 whole entry, looked up): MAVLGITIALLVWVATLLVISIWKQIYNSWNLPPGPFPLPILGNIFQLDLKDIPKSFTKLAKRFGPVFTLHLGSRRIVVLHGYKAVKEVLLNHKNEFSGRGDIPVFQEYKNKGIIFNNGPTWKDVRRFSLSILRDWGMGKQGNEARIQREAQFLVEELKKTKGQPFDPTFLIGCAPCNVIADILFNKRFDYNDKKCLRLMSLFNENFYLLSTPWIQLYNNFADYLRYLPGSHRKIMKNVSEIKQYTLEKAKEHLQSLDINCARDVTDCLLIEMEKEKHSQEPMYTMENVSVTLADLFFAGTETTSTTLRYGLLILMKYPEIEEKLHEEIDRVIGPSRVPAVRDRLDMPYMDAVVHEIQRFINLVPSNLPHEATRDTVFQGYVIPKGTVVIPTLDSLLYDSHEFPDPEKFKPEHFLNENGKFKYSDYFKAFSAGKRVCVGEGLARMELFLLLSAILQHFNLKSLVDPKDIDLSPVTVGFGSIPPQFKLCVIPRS

The target in this test is rat CYP2E1, Cyp2e1 (gene 25086) (UniProt P05182). Put plainly: NVS_ADME_rCYP2E1: NovaScreen (NVS) CYP450-related Enzyme Activity (ADME) Assay for rat CYP2E1. As to the method:
NVS_ADME_rCYP2E1 is a biochemical, single-readout assay that uses extracted gene-proteins in a cell-free assay. Measurements were taken 1 hour after chemical dosing in a 96-well plate.NVS_ADME_rCYP2E1 is one of one assay component(s) measured or calculated from the NVS_ADME_rCYP2E1 assay. It is designed to make measurements of enzyme activity, a form of enzyme reporter, as detected with fluorescence intensity signals by Fluorescence technology.Data from the assay component NVS_ADME_rCYP2E1 was analyzed into 1 assay endpoint. This assay endpoint, NVS_ADME_rCYP2E1, was analyzed in the positive analysis fitting direction relative to Acetonitrile as the negative control and baseline of activity. Using a type of enzyme reporter, loss-of-signal activity can be used to understand changes in the enzymatic activity as they relate to the gene Cyp2e1. Furthermore, this assay endpoint can be referred to as a primary readout, because this assay has produced multiple assay endpoints where this one serves a enzymatic activity function. To generalize the intended target to other relatable targets, this assay endpoint is annotated to the cyp intended target family, where the subfamily is xenobiotic metabolism.
Binding assays used specific radioligands (tritiated, iodinated) with non-radioactive competitive displacement ligands in agonist or antagonist protocols (as indicated) and various reference compounds and inhibitors to titrate specific binding to receptors and transporters. Most enzyme assays (CYPs, kinases, phosphatases, proteases, HDACs) used recombinant protein and specific substrates (fluorescence mostly, some colorimetric and radioactive) and inhibitors, followed by a biochemical separation of substrate and product. All assays for the biochemical HTS were initially run in duplicate at a single concentration (10 uM for CYP450 assays and 25 uM for all others). Assay-chemical combinations meeting a pre-defined threshold (e.g., 30% inhibition and other criteria defined below) were then run in singleton concentration-response format with maximum concentration of 20 uM for CYPs and 50 uM for all others. Each assay was run with positive and negative controls, and concurrent controls on every plate. The follow-up (secondary) screen tested active chemical-pairs in concentration series, as well as a few additional assays not tested in the primary screen, some selected negative inactives, and several cases re-run in the concentration series for confirmatory purposes.
Consider `S=C(S)NCCNC(=S)S.[Mn+2].[S-]C([S-])=NCCN=C([S-])[S-].[Zn+2]`, for which the call was inactive.

In general, AC50 refers to the midpoint of the concentration-response curve, whichever way the signal moves. As to `N#CSCSc1nc2ccccc2s1`, the AC50 is 10 µM (active).

In the case of `S=C([S-])NCCNC(=S)[S-].[Mn+2]`, the compound was called inactive.

Turning to `C#CCOC(=O)[C@@H](C)Oc1ccc(Oc2ncc(Cl)cc2F)cc1`, the AC50 is 1.6 µM (active).

Source of the values: PubChem BioAssay AID2283123 (EPA ToxCast).
